Records with an inconclusive call do not appear. The source made the active and inactive calls. Unless noted, calls follow the shape of the dose curve; as a rule, active = well fitted curve in the direction sought with a large enough effect in the repeat runs; inconclusive = weak or mixed curves; inactive = no such curve, though single readings can be large; an effect the other way counts as inactive or inconclusive.
Experiments:
[1] = qHTS assay to identify small molecule agonists of H2AX (AID 1224845; active = well fitted activation curve with a large enough effect in the signal ratio in the repeat runs, not every such curve was filed as active; the % refers to the signal ratio; also: potency is read from the fitted curve at half-maximal effect); details: CHO-K1 phospho-H2AX Ser139 HTRF, 3 h; series mostly up to 154 µM
In short: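 Wild-type CHO-K1 cells plated overnight, then exposed 3 hr at 37C to compounds at 15 concentrations (0.76% DMSO). Lysed, then HTRF anti-pH2AX(S139)-cryptate/anti-H2AX-d2 detection after 24 hr at room temperature; emissions 665 and 620 nm.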

[2] = qHTS assay to identify small molecule agonists of H2AX - cell viability counter screen (AID 1224847; calls by dose curve; also: nearly all actives have a fitted effect of over 30% in size; also: potency is read from the fitted curve at half-maximal effect); details: CHO-K1 viability, CellTiter-Glo luminescence, 3 h; series mostly up to 154 µM
In short: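 Counter-screen for viability: CellTiter-Glo ATP luminescence read after 3 h compound treatment (15-point titration, 0.76% DMSO final) of CHO-K1 cells at 37C, with 30 min room-temperature reagent incubation.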

[3] = qHTS assay to identify small molecule antagonists of the estrogen related receptor (ERR) signaling pathway from Tox21 library (AID 1224848); details: ERR reporter cell line, luciferase antagonist mode, 18 h; series mostly up to 92.4 µM; also: nearly all actives have a fitted effect of over 50% in size; also: potency is read from the fitted curve at half-maximal effect
In short: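 Cells: ERR line, 2,000/well; 6 h preincubation 37 C/5% CO2. Cpd in DMSO via pin tool; 18 h, 37 C. ONE-Glo, 30 min RT, luminescence.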

[4] = qHTS assay to identify small molecule agonists of the estrogen related receptor (ERR) signaling pathway from Tox21 library (AID 1224849; calls by dose curve; also: nearly all actives have a fitted effect of over 15% in size); details: ERR reporter cell line, ONE-Glo luciferase, 18 h; at 92.4 µM (top of the series) unless noted
In short: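 Agonist signal is luciferase luminescence from an ERR reporter cell line treated 18 h at 37 C with DMSO-dissolved compounds, read 30 min after ONE-Glo addition at room temperature.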

[5] = qHTS RealTime-Glo MT Cell Viability Assay in HEK293 cells - 32 hour (AID 1224868); details: RealTime-Glo luminescence; series mostly up to 76.8 µM; also: nearly all actives have a fitted effect of over 50% in size; also: potency is read from the fitted curve at half-maximal effect
In short: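 Luminescence generated by NanoLuc from substrate produced by living HEK293 cells served as the viability signal. Each value reflects the reading at its stated time point during continuous 40 h compound exposure at 37 C.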

[6] = A CellTox Green Cytotoxicity Assay to monitor cytotoxicity in HEK293 cells - 0 hour (AID 1224869); details: CellTox Green fluorescence; series mostly up to 76.8 µM; also: nearly all actives have a fitted effect of over 50% in size
In short: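 Cytotoxicity was tracked continuously in HEK293 cells by a DNA-binding dye excluded from viable cells. Compounds were transferred in DMSO 5 h after seeding; fluorescence was recorded at intervals up to 40 h.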

[7] = qHTS RealTime-Glo MT Cell Viability Assay in HepG2 cells - 40 hour (AID 1224870); details: RealTime-Glo luminescence; series mostly up to 76.8 µM; also: nearly all actives have a fitted effect of over 50% in size; also: potency is read from the fitted curve at half-maximal effect
In short: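 HepG2 cells mixed with RealTime-Glo MT reagents (NanoLuc plus cell-permeant prosubstrate) were seeded at 600 cells/well, incubated 5 h at 37 C/5% CO2, then pinned with compounds in DMSO; nonlytic luminescence tracked viability during 40 h treatment.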

[8] = qHTS RealTime-Glo MT Cell Viability Assay in HepG2 cells - 24 hour (AID 1224867); details: RealTime-Glo luminescence; series mostly up to 76.8 µM; also: nearly all actives have a fitted effect of over 50% in size; also: potency is read from the fitted curve at half-maximal effect
In short: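 Tox21 10K library screened in qHTS format on HepG2 cells carrying RealTime-Glo reagents. Compounds were added after a 5 h preincubation, and the luminescent signal from continuous culture was measured repeatedly during 40 h treatment.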

[9] = qHTS assay to identify small molecule agonists of the hypoxia (HIF-1) signaling pathway (AID 1224846; active = well fitted activation curve with a large enough effect in the signal ratio in the repeat runs, not every such curve was filed as active; the % refers to the signal ratio); details: HRE-bla ME-180 cells, beta-lactamase ratio, 17 h; series mostly up to 76.8 µM
In short: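 Steps: seed ME-180 HRE-bla cells (2,000/well, 0.5% dialyzed FBS); incubate 5 hrs at 37C; pin-transfer compounds or DMSO; incubate 17 hrs; add LiveBLAzer B/G substrate CCF4-AM; measure reporter activation by FRET.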
% is scaled to controls: 0 for no effect and ±100 for the full control effect.

CC(C)=CCC/C(C)=C/CC/C(C)=C/C(=O)OCC(=O)[C@@]1(O)CC[C@H]2[C@@H]3CCC4=CC(=O)C=C[C@]4(C)[C@H]3[C@@H](O)C[C@@]21C
active: Potency [3] 6.68 µM | Potency [5] 4.77 µM
inactive: Potency [1] | Potency [2] | activity change, positive = activation [4] -50.7% [at 42.5 µM] | Potency [6] | Potency [7]

COc1ccccc1N1CCN(CC(O)COc2cccc3ccccc23)CC1 (centres undefined)
active: Potency [2] 49.2 µM | Potency [5] 26.8 µM
inactive: Potency [1] | Potency [6]

C=C/C(C)=C/C/C=C(\C)CCC=C(C)C
inactive: Potency [1] | Potency [2] | activity change, positive = activation [4] -20.3% | Potency [8] | Potency [6] | Potency [7]

O=C1Cc2ccccc2N1c1c(Cl)cccc1Cl
active: Potency [3] 48.6 µM | Potency [5] 24.5 µM
inactive: Potency [1] | outcome [9] | activity change, positive = activation [4] -43.8% | Potency [8] | Potency [6] | Potency [7]

CC1=C(Br)C(=O)C(Br)=C/C1=C(/c1ccccc1S(=O)(=O)O)c1cc(Br)c(O)c(Br)c1C
inactive: outcome [9] | activity change, positive = activation [4] -55.4% [at 42.5 µM] | Potency [8] | Potency [6] | Potency [7]
active: Potency [2] 21.7 µM | Potency [3] 18.6 µM

O=C1c2ccccc2C(=O)C1(O)O
inactive: outcome [9] | activity change, positive = activation [4] -26.5% | Potency [8] | Potency [5] | Potency [6] | Potency [7]
active: Potency [1] 50.8 µM

CC(C)COCC(CN(Cc1ccccc1)c1ccccc1)N1CCCC1 (centres undefined)
active: Potency [1] 49.2 µM | Potency [2] 43.8 µM | Potency [8] 23.9 µM | Potency [5] 10.7 µM | Potency [7] 23.9 µM

CC(C)(c1ccccc1)c1ccccc1
inactive: Potency [1] | outcome [9] | Potency [2] | Potency [8] | Potency [5] | Potency [7]

c1csc(SSc2cccs2)c1
inactive: outcome [9] | Potency [2] | activity change, positive = activation [4] -56.7% | Potency [6]
active: Potency [3] 61.1 µM

Clc1ccc(Nc2nnc(Cc3ccncc3)c3ccccc23)cc1
inactive: outcome [9] | Potency [2] | activity change, positive = activation [4] -42.3% [at 42.5 µM] | Potency [8] | Potency [6] | Potency [7]
active: Potency [3] 11.9 µM | Potency [5] 21.3 µM

Clc1cc(Cl)nc(Cl)n1
inactive: Potency [1] | Potency [2] | Potency [8] | Potency [6] | Potency [7]

c1ccc2sc(SN(C3CCCCC3)C3CCCCC3)nc2c1
inactive: Potency [1] | Potency [2] | Potency [8] | Potency [6] | Potency [7]

C=Cc1ccc(S(=O)(=O)O)cc1
inactive: Potency [1] | outcome [9] | Potency [2] | Potency [3] | activity change, positive = activation [4] 6.91% | Potency [8] | Potency [5] | Potency [6] | Potency [7]

Cc1cccc(O)c1N
inactive: Potency [2] | activity change, positive = activation [4] -14.7% | Potency [8] | Potency [7]

CCOC(=O)c1ccc(I)cc1
inactive: outcome [9] | Potency [2] | Potency [3] | activity change, positive = activation [4] -4.74% | Potency [8] | Potency [6] | Potency [7]

COc1ccc(OC(=O)N(CC(=O)O)Cc2ccc(OCCc3nc(-c4ccccc4)oc3C)cc2)cc1
active: Potency [2] 27.7 µM
inactive: Potency [1] | outcome [9] | activity change, positive = activation [4] -6.74% [at 42.5 µM] | Potency [8] | Potency [5] | Potency [6] | Potency [7]

CCOC(=O)c1ccccc1C(=C1C=C(Br)C(=O)C(Br)=C1)c1cc(Br)c(O)c(Br)c1
inactive: Potency [2] | activity change, positive = activation [4] -32.1% [at 42.5 µM] | Potency [8] | Potency [6] | Potency [7]
active: Potency [3] 45.7 µM

CC(=O)N/N=C/c1ccc([N+](=O)[O-])o1
inactive: Potency [3] | activity change, positive = activation [4] -10.2% [at 42.5 µM] | Potency [8] | Potency [5] | Potency [6] | Potency [7]

CC[C@]1(O)C[C@H]2CN(CCc3c([nH]c4ccccc34)[C@@](C(=O)OC)(c3cc4c(cc3OC)N(C=O)[C@H]3[C@@](O)(C(=O)OC)[C@H](OC(C)=O)[C@]5(CC)C=CCN6CC[C@]43[C@@H]65)C2)C1
inactive: Potency [1] | Potency [2] | Potency [8] | Potency [6] | Potency [7]
active: Potency [5] 0.0013 µM

CCOC(=O)c1ccc(O)c(O)c1
inactive: Potency [2] | Potency [8] | Potency [6] | Potency [7]

O=[N+]([O-])c1cc(C2CCCCC2)c(O)c([N+](=O)[O-])c1
active: Potency [2] 11.3 µM | Potency [5] 12.3 µM | Potency [7] 48.9 µM
inactive: Potency [1] | activity change, positive = activation [4] -69.4% | Potency [6]

O=C=Nc1cccc(C(F)(F)F)c1
active: Potency [3] 60.7 µM
inactive: Potency [1] | outcome [9] | activity change, positive = activation [4] -56.5% | Potency [8] | Potency [6] | Potency [7]

C=CC(=O)[O-].C=CC(=O)[O-].[Zn+2]
inactive: Potency [1] | outcome [9] | Potency [2] | Potency [8] | Potency [5] | Potency [7]

O=C(O)CCCCCCCCCCCBr
inactive: Potency [1] | Potency [2] | Potency [3] | Potency [8] | Potency [5] | Potency [7]

CC(=O)c1ccc([N+](=O)[O-])cc1
inactive: Potency [1] | outcome [9] | Potency [2] | Potency [3] | activity change, positive = activation [4] 1.22% | Potency [8] | Potency [6] | Potency [7]

CC(C)(C)CC(=O)OCC(=O)[C@@]1(O)CC[C@H]2[C@@H]3CCC4=CC(=O)C=C[C@]4(C)[C@H]3[C@@H](O)C[C@@]21C
inactive: Potency [1] | outcome [9] | activity change, positive = activation [4] -49.3% [at 42.5 µM] | Potency [8] | Potency [6] | Potency [7]
active: Potency [2] 55.2 µM | Potency [3] 26.6 µM | Potency [5] 19 µM

Cc1ccc2c(Br)cc(Br)c(O)c2n1
active: Potency [1] 39.1 µM | Potency [3] 8.41 µM
inactive: activity change, positive = activation [4] -65.3% [at 42.5 µM] | Potency [8] | Potency [7]

CCC(=O)C1CC(C(C)C)CC=C1C (centres undefined)
inactive: Potency [1] | Potency [2] | Potency [3] | activity change, positive = activation [4] 5.57% | Potency [8] | Potency [6] | Potency [7]

Cc1cc(O)ccc1O
active: Potency [2] 51 µM | activity change, positive = activation [4] -73.6%
inactive: Potency [3] | Potency [8] | Potency [6] | Potency [7]

CCC(C)(C)OC
inactive: Potency [1] | outcome [9] | Potency [2] | Potency [3] | activity change, positive = activation [4] -8.72% | Potency [8] | Potency [5] | Potency [6] | Potency [7]

CN1CCCC(CC2c3ccccc3Sc3ccccc32)C1 (centres undefined)
inactive: activity change, positive = activation [4] -39.8% [at 42.5 µM] | Potency [6]
active: Potency [8] 23.9 µM | Potency [5] 23.9 µM | Potency [7] 26.8 µM

Nc1nc2ccc([N+](=O)[O-])cc2s1
inactive: Potency [2] | Potency [8] | Potency [6] | Potency [7]

C/C=C\C/C=C/CCCCCCCCOC(C)=O
inactive: Potency [1] | Potency [2] | activity change, positive = activation [4] -15% | Potency [8] | Potency [5] | Potency [6] | Potency [7]

CCCCCCCC/C=C\CCCCCCCCCCCC(=O)O
inactive: Potency [1] | outcome [9] | Potency [2] | Potency [8] | Potency [6] | Potency [7]

c1cc(N(CC2CO2)CC2CO2)ccc1Cc1ccc(N(CC2CO2)CC2CO2)cc1 (centres undefined)
active: Potency [3] 21.7 µM | Potency [5] 34.7 µM
inactive: Potency [2] | activity change, positive = activation [4] -66.1% | Potency [6]

COc1ccccc1NC(=O)c1cc2ccccc2cc1O
inactive: Potency [1] | activity change, positive = activation [4] -49.7% | Potency [6]
active: Potency [2] 89.8 µM | Potency [3] 19.3 µM | Potency [5] 34.7 µM

CC(C)=CCC1C(=O)N(c2ccccc2)N(c2ccccc2)C1=O
inactive: Potency [1] | Potency [2] | Potency [8] | Potency [5] | Potency [6] | Potency [7]

CC1(C)[C@@H](OC(=O)CCC(=O)O)CC[C@]2(C)[C@H]3C(=O)C=C4[C@@H]5C[C@@](C)(C(=O)O)CC[C@]5(C)CC[C@@]4(C)[C@]3(C)CC[C@@H]12
inactive: Potency [1] | Potency [3] | activity change, positive = activation [4] 1.84% [at 42.5 µM] | Potency [8] | Potency [5] | Potency [6] | Potency [7]

CCCC(C(=O)OCCN(CC)CC)(c1ccccc1)c1ccccc1
active: Potency [3] 29.8 µM | Potency [5] 21.3 µM
inactive: activity change, positive = activation [4] -35.3% [at 42.5 µM] | Potency [6] | Potency [7]

CCOc1cccc(-n2cc(C(=O)N3CCN(c4cc(C(=O)O)c5ccccc5c4)CC3)nc2-c2ccc(C)cc2)c1
inactive: outcome [9] | activity change, positive = activation [4] -37.7% | Potency [8] | Potency [5] | Potency [6] | Potency [7]

Reference: PubChem BioAssay (Tox21)
